Measured values as given in PMC4336329 (PLoS ONE, 2015).
In all, about 310,000 compounds went through this assay and about 14,000 (4.5%) showed an effect of 50% or more. Effects have a minus sign here. The full list was thinned out, with strong results kept by preference.

Target: human ether-à-go-go-related gene (hERG) potassium channel (human, UniProt Q12809)
Assay: primary screen, population patch clamp on CHO cells stably expressing hERG; higher = less effect of the substance
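Also: peak tail current of the secondary pulse compared with the same well before compound.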

human ether-à-go-go-related gene (hERG) potassium channel, sequence (Q12809 whole entry, looked up): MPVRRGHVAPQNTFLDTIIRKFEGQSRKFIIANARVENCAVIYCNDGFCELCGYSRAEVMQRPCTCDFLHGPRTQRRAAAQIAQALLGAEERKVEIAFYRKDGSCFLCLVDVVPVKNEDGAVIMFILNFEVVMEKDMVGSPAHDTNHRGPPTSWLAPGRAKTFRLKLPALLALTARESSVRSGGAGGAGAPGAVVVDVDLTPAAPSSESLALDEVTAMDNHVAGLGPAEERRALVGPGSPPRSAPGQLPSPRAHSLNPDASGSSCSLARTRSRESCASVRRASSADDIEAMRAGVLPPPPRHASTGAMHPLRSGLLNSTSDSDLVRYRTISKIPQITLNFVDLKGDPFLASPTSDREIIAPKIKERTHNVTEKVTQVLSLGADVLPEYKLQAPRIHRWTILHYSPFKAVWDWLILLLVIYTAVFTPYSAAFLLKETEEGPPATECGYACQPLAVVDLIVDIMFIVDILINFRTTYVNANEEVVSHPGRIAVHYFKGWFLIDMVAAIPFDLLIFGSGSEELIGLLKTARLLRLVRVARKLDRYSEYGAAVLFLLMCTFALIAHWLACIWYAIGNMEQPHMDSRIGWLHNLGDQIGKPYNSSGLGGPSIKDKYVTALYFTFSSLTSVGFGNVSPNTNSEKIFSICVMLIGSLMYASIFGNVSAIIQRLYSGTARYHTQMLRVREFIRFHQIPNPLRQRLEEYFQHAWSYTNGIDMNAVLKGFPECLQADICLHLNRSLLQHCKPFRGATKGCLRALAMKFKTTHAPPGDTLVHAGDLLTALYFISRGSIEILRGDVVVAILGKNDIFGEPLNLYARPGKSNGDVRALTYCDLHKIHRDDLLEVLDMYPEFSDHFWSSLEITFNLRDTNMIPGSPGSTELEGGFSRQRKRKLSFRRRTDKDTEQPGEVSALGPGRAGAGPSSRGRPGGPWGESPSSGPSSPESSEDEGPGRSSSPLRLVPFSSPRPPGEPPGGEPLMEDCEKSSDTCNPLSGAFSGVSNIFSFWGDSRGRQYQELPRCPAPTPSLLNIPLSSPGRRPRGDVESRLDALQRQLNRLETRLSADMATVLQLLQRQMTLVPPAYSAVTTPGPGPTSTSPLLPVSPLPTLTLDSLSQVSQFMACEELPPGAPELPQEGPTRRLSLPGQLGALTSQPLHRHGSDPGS

Row | SMILES | hERG current change (%, negative = inhibition) at 10uM [%]
1 | CCOc1cc(C(=O)OCC(=O)Nc2cc(C)on2)cc(OCC)c1OCC | 2.29
2 | Cc1oc(-c2ccc(Cl)cc2)nc1CN1CCCC(C(=O)NC2CC2)C1 (stereo not shown) | -81.3
3 | COCCCn1c(=O)c2sccc2n2c(CCCC(=O)N(C)Cc3ccco3)nnc12 | -22.8
4 | COc1ccc(NC(=O)C2C3C=CC4(O3)C2C(=O)N(CCN2CCCCC2C)C4C(=O)NC2CCCC(C)C2C)cc1 (stereo not shown) | -22.4
5 | COc1ccccc1NS(=O)(=O)c1cc(C)ccc1C | 4.55
6 | O=C1CCC(c2ccc3c(c2)CCC3)=NN1 | 17.3
7 | O=C(Nc1ccc2c(c1)CCC2)c1cccc(S(=O)(=O)N2CCN(c3ccc(F)cc3)CC2)c1 | -3.29
8 | CCn1c(SCc2nc3ccccc3[nH]2)nnc1-c1ccc(OC)cc1 | -1.72
9 | NC(N)=Nc1ccc2[nH]c3c(c2c1)C[C@@]1(O)[C@H]2Cc4ccc(O)c5c4[C@@]1(CCN2CC1CC1)[C@H]3O5.O=C(O)C(F)(F)F | 6.85
10 | CC1CCN(CCOCCOc2ccc(Br)cc2Cl)CC1.O=C(O)C(=O)O | -75.5
11 | CCOC(=O)c1sc(=S)n(-c2ccc(OC)cc2)c1C | -51.1
12 | CCOc1ccc(NC(=O)c2c(NC(=O)CN3CCN(C)CC3)sc3c2CCC3)cc1 | -72.7
13 | COc1cc2c(cc1NC(=O)c1cccnc1)CCCC2 | 14.2
14 | Cn1ncc(Br)c1NC(=O)Nc1ccc(OC(F)(F)F)cc1 | 8.82
15 | O=C(N/C(=C\c1cccc([N+](=O)[O-])c1)C(=O)N1CCCCC1)c1cccs1 | 7.93
16 | CCOc1ccc(C(N)=O)cc1OC | 6.13
17 | Cc1cccc(C(=O)NC(=S)NNC(=O)Cc2ccccc2)c1 | 3.66
18 | COC(=O)CC(=O)Cc1nc(N)nc(Nc2ccc(C)c(C)c2)n1 | -9.22
19 | Nc1ccc(N2CCOCC2)c(Cl)c1 | 1.49
20 | O=C(CNC(=O)c1cccc(F)c1)OCC(=O)N1CCCc2ccccc21 | -0.321
21 | Cc1ccccc1NC(=O)CCN1CCN(Cc2ccccc2)CC1 | -27.2
22 | CCN1CC2=C(OC(N)=C(C#N)C2c2ccccc2)/C(=C\c2ccccc2)C1 (stereo not shown) | -6.02

Row | SMILES | hERG current change (%, negative = inhibition) at 10uM [%]
23 | O=C1c2ccccc2C(=O)c2c1cccc2N1CCCC1 | -14.3
24 | COc1ccc(C(=O)CN2C(=O)c3ccccc3C2=O)cc1 | 7.16
25 | O=C(c1ccc(CS(=O)(=O)c2ccc(Br)cc2)o1)N1CCN(c2ccc(F)cc2)CC1 | 6.91
26 | CC(=O)CCc1c[nH]c2c(C(=O)O)cccc12 | 5.11
27 | O=C(c1ccccc1Cl)N1CCN(Cc2ccc3c(c2)OCO3)CC1 | -21.1
28 | COc1ccc(CCC(=O)NCCOc2ccc(C)cc2)cc1 | 2.1
29 | O=C(NCc1cccnc1)C1CCCCN1S(=O)(=O)c1ccc(F)cc1 (stereo not shown) | -20.9
30 | CC1CCCC(C)N1C(=O)CN1C(=O)c2ccccc2S1(=O)=O (stereo not shown) | 3.3
31 | CCOC(=O)N1CCN(c2ccc([N+](=O)[O-])cc2)CC1 | -59.4
32 | CCc1ccc(NC(=O)CSc2nnc(C3CC3)n2CC2CCCO2)cc1 (stereo not shown) | -22.4
33 | CN(C)C(=O)c1ccccc1Sc1cc(Cl)ccc1Cl | -14.5
34 | COc1cc2cc(C(C)(C)O)oc(=O)c2cc1OC | 13
35 | O=C(c1ccc2c(c1)OCO2)C1CCCN(Cc2c(F)ccc(F)c2F)C1 (stereo not shown) | -15.8
36 | CS(=O)(=O)Nc1ccc(C(=O)NCCSCc2c(F)cccc2Cl)cc1 | -57.7
37 | Clc1ccc2c(c1)C(N1CCNCC1)Cc1ccccc1S2.O=C(O)/C=C\C(=O)O (stereo not shown) | -54.3
38 | CC(C)(C)c1cc(NCCCn2ccnc2)n2ncc(-c3ccc(Cl)cc3)c2n1 | 12.1
39 | Cn1c(CC(=O)NNC(=O)c2ccc(F)cc2F)nc2ccccc21 | -7.56
40 | CCOC(=O)C1CCN(C(=O)CNC(=O)c2nn(-c3ccc(OC)c(Cl)c3)c(=O)c3ccccc23)CC1 | -55
41 | O=C(OC(C(=O)NCc1ccco1)c1ccc(Cl)cc1)c1cccs1 (stereo not shown) | 17.6
42 | CN(CC(=O)N1CCc2ccccc21)S(=O)(=O)c1cccs1 | -22
43 | Cc1ccc(Cn2nnc3c(=O)n(CC(=O)c4ccccc4)cnc32)cc1 | -0.591
44 | O=C(CCNC(=O)c1ccccc1Cl)Nc1nc(-c2ccccc2Cl)cs1 | -7.92

Row | SMILES | hERG current change (%, negative = inhibition) at 10uM [%]
45 | O=C(O)CN1CCc2ccccc2C1 | 21.3
46 | CCCNc1ccc(C(=O)OCC)cc1[N+](=O)[O-] | -6.67
47 | C[C@@H]1CC[C@H]2C(=O)N3[C@@H](CC[C@@H](C)[C@@H]3c3ccc(Br)cc3)C(=O)N2[C@H]1c1ccc(Br)cc1 | 5.03
48 | Cc1cccc(-c2nc3c(c(SCC(=O)N(C)C)n2)CCCC3)c1 | -21.5
49 | COc1cccc(/C=N/NC(=O)c2nc(-c3ccccc3)cc(-c3ccccc3)n2)c1O | -9.46
50 | CCOC(=O)c1c(CN(C)C)n(-c2ccc(C)cc2)c2cc(Br)c(O)cc12 | -35.8
51 | COc1ccc(CN2C=C3C(=O)C(C)(OC(=O)CCc4ccccc4)C(=O)C=C3C=C2c2ccc(C#N)cc2)cc1 (stereo not shown) | -31.7
52 | Cc1cc(N2CCN(CC(O)C(F)(F)F)CC2)c2ccccc2n1 (stereo not shown) | -40.7
53 | O=C(c1cccc(Br)c1)N1CCN(C2=NS(=O)(=O)c3ccccc32)CC1 | -65.8
54 | O=c1[nH]c(=O)n(CCC2=CCCCC2)c(O)c1/C=N/N1CCOCC1 | -21.6
55 | CC(=O)c1ccc(NC(=S)N(CCCN(C)C)Cc2ccccc2)cc1 | -53.3
56 | Cc1ccc(NC(=O)C(=O)NCc2ccc(/C=N/NC(=O)c3c(C)nc4ccccn34)o2)cc1 | 1.37
57 | CC1CCN(CC(O)COc2ccc(-c3ccccc3)cc2)CC1.Cl (stereo not shown) | -81
58 | CCOc1ccc(CN(C)C(=O)c2ccc(=O)[nH]c2)cc1 | 16.6
59 | Cc1cccc(NC(=O)Nc2ccccc2[N+](=O)[O-])n1 | 16.7
60 | COc1ccc2cc(CN(Cc3cccnc3)Cc3nnnn3Cc3ccccc3)c(=O)[nH]c2c1 | -74.4
61 | CCCNC(=S)NC1CC2CCC(C1)N2Cc1ccccc1 (stereo not shown) | -35.7
62 | Cc1cc(C)c2nc(N3CCC(C(=O)N4CCN(C(=O)c5ccco5)CC4)CC3)sc2c1 | -77.1
63 | COC(=O)C1=C(C)Nc2ncnn2C1c1ccco1 (stereo not shown) | 6.44
64 | FC(F)(F)c1cnc(Sc2ncn[nH]2)c(Cl)c1 | 4.22
